# Assays:
# Test in all cases: DAPPL (digital affinity profiling via proximity ligation, sequencing); 10 mM Tris-HCl pH 7.5, 50 mM NaCl, 1 mM DTT, 4% glycerol, room temperature, 30 min; GST-TFs on glutathione beads, 16-mer random dsDNA library, 0.1% formaldehyde crosslink after washing; high values mean tight binding
# Details in all cases: protein: recombinant; tags: N-terminal GST; dsDNA, one strand shown
# ELK1 = target: T1, ELK1 (Homo sapiens, UniProt P19419 1-428)
# T1 sequence: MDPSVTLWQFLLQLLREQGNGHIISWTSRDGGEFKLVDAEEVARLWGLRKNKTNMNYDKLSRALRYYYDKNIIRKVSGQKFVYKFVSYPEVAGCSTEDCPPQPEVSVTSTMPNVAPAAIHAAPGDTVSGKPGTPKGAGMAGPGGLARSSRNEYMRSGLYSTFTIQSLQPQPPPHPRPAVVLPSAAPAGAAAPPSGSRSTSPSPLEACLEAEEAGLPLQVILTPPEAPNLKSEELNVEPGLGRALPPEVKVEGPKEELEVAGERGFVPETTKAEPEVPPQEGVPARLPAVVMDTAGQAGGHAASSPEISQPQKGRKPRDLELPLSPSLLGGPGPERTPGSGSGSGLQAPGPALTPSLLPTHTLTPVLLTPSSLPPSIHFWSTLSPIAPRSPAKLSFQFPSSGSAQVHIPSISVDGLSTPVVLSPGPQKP
# Outline: (§1)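 Beads coated with glutathione captured GST-fused human transcription factors that had been expressed in yeast, and the factors were then given DNA barcodes and pooled with a tag-only sample. The pools were incubated with 200 nmole of a random double-stranded 16-mer DNA library in Tris/NaCl/DTT/glycerol buffer for 30 min at room temperature, washed, crosslinked with 0.1% formaldehyde and proximity-ligated with BsaI/T4 ligase at 37 °C for 1 h. PCR amplification and Illumina NextSeq500 sequencing came last. Binding signal is each hexamer's read frequency for a factor divided by its frequency for the tag-only sample.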
# GABPA = target: T2, GABPA (Homo sapiens, UniProt Q06546 1-454)
# T2 sequence: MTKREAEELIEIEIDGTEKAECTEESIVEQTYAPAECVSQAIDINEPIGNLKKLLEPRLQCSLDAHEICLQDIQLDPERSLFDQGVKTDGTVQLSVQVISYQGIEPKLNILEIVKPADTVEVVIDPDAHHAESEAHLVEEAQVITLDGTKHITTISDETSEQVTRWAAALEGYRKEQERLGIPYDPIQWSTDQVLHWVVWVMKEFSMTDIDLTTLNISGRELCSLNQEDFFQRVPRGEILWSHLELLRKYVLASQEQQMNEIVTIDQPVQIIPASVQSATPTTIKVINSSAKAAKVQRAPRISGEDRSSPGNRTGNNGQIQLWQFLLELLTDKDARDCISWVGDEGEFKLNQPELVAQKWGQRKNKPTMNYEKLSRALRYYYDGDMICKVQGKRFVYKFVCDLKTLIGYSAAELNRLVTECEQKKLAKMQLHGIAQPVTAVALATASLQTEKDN
# Outline: as §1
# ERG = target: T3, ERG (Homo sapiens, UniProt P11308 1-479)
# T3 sequence: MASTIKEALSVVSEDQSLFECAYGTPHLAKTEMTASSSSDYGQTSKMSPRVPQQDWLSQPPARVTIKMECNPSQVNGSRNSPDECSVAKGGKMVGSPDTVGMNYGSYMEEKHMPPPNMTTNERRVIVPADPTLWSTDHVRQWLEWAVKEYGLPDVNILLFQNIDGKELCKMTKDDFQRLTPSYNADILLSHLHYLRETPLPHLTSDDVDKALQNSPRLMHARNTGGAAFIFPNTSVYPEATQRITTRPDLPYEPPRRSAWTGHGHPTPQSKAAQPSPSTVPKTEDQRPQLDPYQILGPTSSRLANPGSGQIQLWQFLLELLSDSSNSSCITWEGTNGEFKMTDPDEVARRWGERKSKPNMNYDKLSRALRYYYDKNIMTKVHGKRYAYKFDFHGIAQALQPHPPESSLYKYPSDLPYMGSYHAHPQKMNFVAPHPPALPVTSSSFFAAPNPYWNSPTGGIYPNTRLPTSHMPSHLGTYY
# Outline: as §1
# SPIB = SPIB (Homo sapiens, UniProt Q01892 1-262)
# Outline: as §1
# SPIC = target: T4, SPIC (Homo sapiens, UniProt Q8N5J4 1-248)
# T4 sequence: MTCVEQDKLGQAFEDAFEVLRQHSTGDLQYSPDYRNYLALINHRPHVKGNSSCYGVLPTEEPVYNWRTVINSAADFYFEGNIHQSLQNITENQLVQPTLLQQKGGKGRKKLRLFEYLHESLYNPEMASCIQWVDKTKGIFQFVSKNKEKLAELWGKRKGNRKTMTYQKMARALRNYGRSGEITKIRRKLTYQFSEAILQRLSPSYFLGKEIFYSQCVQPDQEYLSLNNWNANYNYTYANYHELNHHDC
# Outline: as §1
# ELF4 = ELF4 (Homo sapiens, UniProt Q99607 1-663)
# Outline: as §1
# ELK4 = target: T5, ELK4 (Homo sapiens, UniProt P28324-2 1-405)
# T5 sequence: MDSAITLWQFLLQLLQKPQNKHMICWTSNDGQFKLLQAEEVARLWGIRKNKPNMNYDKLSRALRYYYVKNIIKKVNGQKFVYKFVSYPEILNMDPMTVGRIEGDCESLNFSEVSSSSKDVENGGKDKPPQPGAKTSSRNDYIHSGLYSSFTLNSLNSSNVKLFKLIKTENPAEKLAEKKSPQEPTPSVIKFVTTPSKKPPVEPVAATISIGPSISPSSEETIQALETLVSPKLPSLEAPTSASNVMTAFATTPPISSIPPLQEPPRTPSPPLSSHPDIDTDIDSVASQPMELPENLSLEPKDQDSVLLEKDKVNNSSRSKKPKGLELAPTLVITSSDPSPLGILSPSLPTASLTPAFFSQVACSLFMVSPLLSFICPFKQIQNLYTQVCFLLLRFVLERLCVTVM
# Outline: as §1
# ELF3 = target: T6, ELF3 (Homo sapiens, UniProt P78545 1-371)
# T6 sequence: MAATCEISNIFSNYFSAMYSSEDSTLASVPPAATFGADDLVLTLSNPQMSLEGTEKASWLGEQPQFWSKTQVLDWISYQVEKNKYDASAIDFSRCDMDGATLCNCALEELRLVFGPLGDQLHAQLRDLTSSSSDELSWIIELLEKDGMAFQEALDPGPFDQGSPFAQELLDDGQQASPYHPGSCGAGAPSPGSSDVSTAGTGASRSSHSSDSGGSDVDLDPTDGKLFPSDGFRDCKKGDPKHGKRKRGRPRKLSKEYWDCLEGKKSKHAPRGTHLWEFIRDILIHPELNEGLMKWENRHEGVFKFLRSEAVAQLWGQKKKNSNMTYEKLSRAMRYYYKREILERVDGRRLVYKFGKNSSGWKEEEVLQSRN
# Outline: as §1
# ETV1 = ETV1 (Homo sapiens, UniProt P50549 1-477)
# Outline: as §1
# ERF = target: T7, ERF (Homo sapiens, UniProt P50548 1-548)
# T7 sequence: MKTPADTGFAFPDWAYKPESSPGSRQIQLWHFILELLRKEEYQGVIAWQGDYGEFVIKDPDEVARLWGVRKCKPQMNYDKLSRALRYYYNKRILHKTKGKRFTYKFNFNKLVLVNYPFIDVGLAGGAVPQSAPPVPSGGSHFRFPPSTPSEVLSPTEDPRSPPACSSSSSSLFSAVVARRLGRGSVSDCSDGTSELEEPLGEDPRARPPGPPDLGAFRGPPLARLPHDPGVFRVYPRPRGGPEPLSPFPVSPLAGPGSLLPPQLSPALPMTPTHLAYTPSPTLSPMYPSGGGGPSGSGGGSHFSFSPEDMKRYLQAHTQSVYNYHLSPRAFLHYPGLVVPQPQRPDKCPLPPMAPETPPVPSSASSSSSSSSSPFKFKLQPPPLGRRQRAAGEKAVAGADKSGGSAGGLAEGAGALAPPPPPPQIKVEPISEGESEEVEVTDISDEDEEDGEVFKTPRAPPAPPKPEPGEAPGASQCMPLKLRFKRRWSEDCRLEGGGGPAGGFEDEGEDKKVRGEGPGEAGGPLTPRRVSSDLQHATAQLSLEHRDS
# Outline: as §1
# ETV3L = target: T8, ETV3L (Homo sapiens, UniProt Q6ZN32 1-361)
# T8 sequence: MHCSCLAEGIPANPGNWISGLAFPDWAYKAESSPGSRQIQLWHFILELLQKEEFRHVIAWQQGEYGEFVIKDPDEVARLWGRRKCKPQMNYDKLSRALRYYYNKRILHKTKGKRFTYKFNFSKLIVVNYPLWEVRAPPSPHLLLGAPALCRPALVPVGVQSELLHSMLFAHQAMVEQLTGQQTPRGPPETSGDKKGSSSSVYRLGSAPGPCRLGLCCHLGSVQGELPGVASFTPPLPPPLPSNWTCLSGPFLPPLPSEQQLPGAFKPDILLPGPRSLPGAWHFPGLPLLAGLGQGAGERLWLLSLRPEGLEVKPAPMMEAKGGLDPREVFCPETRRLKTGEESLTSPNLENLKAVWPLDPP
# Outline: as §1
# ETS2 = target: T9, ETS2 (Homo sapiens, UniProt P15036 1-469)
# T9 sequence: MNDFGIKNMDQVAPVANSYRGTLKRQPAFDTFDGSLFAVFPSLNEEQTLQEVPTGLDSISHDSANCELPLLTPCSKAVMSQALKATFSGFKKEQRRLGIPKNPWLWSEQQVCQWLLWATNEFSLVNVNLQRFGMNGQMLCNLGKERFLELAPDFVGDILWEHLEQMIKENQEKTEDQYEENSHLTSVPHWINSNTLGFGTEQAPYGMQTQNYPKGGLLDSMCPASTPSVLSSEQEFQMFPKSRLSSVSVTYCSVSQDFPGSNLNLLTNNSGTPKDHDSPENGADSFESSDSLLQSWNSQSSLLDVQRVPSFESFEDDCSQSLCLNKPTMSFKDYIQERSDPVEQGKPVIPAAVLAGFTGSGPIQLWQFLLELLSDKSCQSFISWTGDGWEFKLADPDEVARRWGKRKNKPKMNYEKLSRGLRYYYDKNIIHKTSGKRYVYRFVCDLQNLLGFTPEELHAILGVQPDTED
# Outline: as §1
# SPDEF = target: T10, SPDEF (Homo sapiens, UniProt O95238 1-335)
# T10 sequence: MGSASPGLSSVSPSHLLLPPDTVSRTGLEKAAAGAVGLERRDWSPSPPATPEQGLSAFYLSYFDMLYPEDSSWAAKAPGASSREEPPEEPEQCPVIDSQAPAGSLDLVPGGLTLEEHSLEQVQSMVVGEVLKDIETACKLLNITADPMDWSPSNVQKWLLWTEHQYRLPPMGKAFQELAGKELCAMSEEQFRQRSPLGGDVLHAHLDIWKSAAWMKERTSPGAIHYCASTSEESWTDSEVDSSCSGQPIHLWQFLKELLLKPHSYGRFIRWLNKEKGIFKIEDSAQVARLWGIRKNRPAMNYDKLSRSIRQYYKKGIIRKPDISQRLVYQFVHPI
# Outline: as §1
# ETV3 = target: T11, ETV3 (Homo sapiens, UniProt P41162-2 1-143)
# T11 sequence: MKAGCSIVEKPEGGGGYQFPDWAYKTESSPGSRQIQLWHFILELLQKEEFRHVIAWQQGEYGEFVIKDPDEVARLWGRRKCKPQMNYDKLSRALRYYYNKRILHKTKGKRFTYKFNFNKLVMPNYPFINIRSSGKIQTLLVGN
# Outline: as §1
# ETV6 = ETV6 (Homo sapiens, UniProt P41212 1-452)
# Outline: as §1
# Chain of ETV6 (P41212 whole entry): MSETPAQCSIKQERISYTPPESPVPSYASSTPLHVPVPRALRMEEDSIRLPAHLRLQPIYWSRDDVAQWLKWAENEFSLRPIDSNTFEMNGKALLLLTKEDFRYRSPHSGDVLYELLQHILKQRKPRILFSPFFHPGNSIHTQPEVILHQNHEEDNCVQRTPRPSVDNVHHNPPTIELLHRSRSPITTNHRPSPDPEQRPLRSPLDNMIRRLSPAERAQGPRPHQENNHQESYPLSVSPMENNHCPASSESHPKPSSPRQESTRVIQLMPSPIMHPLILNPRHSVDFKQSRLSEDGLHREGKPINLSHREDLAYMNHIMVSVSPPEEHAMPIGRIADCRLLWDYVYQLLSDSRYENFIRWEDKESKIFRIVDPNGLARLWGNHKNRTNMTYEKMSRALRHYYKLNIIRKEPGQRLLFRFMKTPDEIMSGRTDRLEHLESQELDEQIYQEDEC
# Chain of SPIB (Q01892 whole entry): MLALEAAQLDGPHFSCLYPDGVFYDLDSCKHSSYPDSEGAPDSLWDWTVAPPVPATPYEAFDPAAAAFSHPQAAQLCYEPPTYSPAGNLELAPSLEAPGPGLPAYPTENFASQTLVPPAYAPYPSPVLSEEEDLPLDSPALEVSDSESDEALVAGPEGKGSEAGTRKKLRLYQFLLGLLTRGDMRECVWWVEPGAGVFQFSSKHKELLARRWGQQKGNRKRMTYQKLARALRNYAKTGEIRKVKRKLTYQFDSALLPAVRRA
# Chain of ETV1 (P50549 whole entry): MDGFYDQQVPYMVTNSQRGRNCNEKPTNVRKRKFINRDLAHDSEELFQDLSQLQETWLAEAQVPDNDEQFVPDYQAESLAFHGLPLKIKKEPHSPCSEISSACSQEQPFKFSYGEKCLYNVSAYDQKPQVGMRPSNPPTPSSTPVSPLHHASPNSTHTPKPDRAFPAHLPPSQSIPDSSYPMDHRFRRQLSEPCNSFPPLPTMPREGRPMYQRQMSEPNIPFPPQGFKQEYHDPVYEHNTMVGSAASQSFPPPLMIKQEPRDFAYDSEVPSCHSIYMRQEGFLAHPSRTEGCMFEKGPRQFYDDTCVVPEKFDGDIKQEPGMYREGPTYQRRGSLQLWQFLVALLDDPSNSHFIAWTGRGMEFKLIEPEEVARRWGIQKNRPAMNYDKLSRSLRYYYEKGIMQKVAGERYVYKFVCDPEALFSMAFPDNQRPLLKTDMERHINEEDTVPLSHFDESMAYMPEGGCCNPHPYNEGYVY
# Chain of ELF4 (Q99607 whole entry): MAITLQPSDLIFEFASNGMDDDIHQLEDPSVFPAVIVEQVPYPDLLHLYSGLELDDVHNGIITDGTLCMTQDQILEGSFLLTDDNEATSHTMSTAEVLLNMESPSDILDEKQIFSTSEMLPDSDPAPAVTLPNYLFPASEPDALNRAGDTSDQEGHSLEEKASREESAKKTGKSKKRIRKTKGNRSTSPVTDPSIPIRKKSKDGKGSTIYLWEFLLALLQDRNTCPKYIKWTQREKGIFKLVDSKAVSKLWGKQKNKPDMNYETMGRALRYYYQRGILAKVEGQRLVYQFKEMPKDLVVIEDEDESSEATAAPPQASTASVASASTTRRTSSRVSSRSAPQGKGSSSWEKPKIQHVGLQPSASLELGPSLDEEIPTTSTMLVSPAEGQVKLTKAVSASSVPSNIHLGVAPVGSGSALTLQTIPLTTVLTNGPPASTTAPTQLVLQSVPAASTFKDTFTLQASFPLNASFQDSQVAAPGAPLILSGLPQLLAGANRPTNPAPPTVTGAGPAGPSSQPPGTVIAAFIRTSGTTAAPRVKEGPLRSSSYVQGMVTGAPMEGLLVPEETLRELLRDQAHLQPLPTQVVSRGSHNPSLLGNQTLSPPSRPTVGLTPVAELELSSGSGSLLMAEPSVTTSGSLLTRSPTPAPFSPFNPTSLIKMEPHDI
sequence,measurement,setting,value
TGGATA,binding signal,ELK1,"1.05 fold enrichment (6-mer frequency, TF over GST control)"
same,binding signal,GABPA,"1.1 fold enrichment (6-mer frequency, TF over GST control)"
same,binding signal,ERG,"1.08 fold enrichment (6-mer frequency, TF over GST control)"
same,binding signal,SPIB,"1.12 fold enrichment (6-mer frequency, TF over GST control)"
same,binding signal,SPIC,"1.04 fold enrichment (6-mer frequency, TF over GST control)"
same,binding signal,ELF4,"1.05 fold enrichment (6-mer frequency, TF over GST control)"
same,binding signal,ELK4,"1.07 fold enrichment (6-mer frequency, TF over GST control)"
same,binding signal,ELF3,"1.16 fold enrichment (6-mer frequency, TF over GST control)"
same,binding signal,ETV1,"1.09 fold enrichment (6-mer frequency, TF over GST control)"
same,binding signal,ERF,"1 fold enrichment (6-mer frequency, TF over GST control)"
same,binding signal,ETV3L,"1.04 fold enrichment (6-mer frequency, TF over GST control)"
same,binding signal,ETS2,"1.06 fold enrichment (6-mer frequency, TF over GST control)"
same,binding signal,SPDEF,"1.06 fold enrichment (6-mer frequency, TF over GST control)"
same,binding signal,ETV3,"1.06 fold enrichment (6-mer frequency, TF over GST control)"
same,binding signal,ETV6,"1 fold enrichment (6-mer frequency, TF over GST control)"

# — publication PMC7862700, “An all-to-all approach to the identification of sequence-specific readers for epigenetic DNA modifications on cytosine”
